Sampled rows, rich in hits. Any-hit rate of the full collection: about 2.8%.
IP6K1 inhibitor = IP6K1 kinase inhibition; activity change, % (series mostly up to about 58 µM); AID 1645851; IP6K1 kinase, ADP-Glo luminescence, 2 h; hits give low values; actives 0.81% (n = 140,000); Q92551; in the data active means activity change below about -25%; further: on the % scale 0 is the no-effect control and ±100 the full control effect
Target sequence (Q92551 whole entry, looked up): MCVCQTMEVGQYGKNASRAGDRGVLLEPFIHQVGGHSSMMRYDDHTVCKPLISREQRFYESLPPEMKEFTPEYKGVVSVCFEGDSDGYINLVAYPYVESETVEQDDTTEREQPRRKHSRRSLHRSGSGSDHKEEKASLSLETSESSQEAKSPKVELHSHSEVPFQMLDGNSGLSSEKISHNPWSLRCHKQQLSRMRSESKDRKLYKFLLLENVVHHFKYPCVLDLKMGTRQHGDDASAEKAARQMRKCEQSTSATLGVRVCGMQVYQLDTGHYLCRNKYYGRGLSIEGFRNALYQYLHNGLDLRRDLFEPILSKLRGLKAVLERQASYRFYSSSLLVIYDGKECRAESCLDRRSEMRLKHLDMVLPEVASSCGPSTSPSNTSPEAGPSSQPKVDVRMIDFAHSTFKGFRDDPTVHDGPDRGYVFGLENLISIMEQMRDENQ
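ADP-Glo luminescence measures ADP made by human IP6K1 during a 2 h RT reaction with ATP/IP6 (mix at 1.3 mM/130 uM); top library doses 57.5 and 19.1 uM final.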
KDM5B inhibitor = inhibitors of human KDM5B histone demethylase; KDM5B demethylase, FDH-coupled NADH fluorescence (FDH is formaldehyde dehydrogenase); Potency, µM (titrated, usually from 57.7 µM), most hits filed as inhibitors; actives 2.6% (n = 220,000); further: potency means the concentration at half of the fitted maximal effect; 0% is about no effect; nearly all actives have a fitted effect of over 70% in size
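Inhibition is measured as reduced NADH fluorescence generation from FDH coupling to formaldehyde release. Truncated KDM5BΔAP at 200 nM final acts on H3K4me3 peptide (12.5 µM in substrate mix) in pH 7.5 HEPES buffer with Tween-20, 30 min, room temperature.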
IP6K1 conf = human IP6K1 inhibition, confirmatory. shares compounds with IP6K1 inhibitor. recombinant IP6K1 kinase, ADP-Glo luminescence, 2 h. Potency, µM (highest dose often 49 µM), without a hit: at the highest dose activity change, negative = inhibition, actives largely listed as inhibitors. actives 13% (n = 1,200). AID 1645852; further: potency means the concentration at half of the fitted maximal effect; on the % scale 0 is the no-effect control and ±100 the full control effect; nearly all actives have a fitted effect of over 65% in size
Starred values were filed as active, the others as inactive; i = inactive; ? = inconclusive; . = not tested or not shown; [ ] = dose if it differs, or a comment. Unless noted, the call rests on the fitted dose curve; in most records, active means well fitted inhibition curve with a large enough effect; inconclusive means small, poorly fitted or top-dose-only effect; inactive means no such curve, though single readings can be large or run the other way.

SMILES | IP6K1 inhibitor | KDM5B inhibitor | IP6K1 conf
Cc1cc(C)cc(OCc2cc(=O)n3nc(C)sc3n2)c1 | . | i | .
CN(C)c1ccc(-c2ccnc(N[C@H]3CO[C@H]4[C@@H]3OC[C@H]4OC(=O)Nc3cccc(C#N)c3)n2)cc1 | -1 | i | .
CCS(=O)(=O)N1CCCN(c2ccc(=O)n(-c3ccccc3)n2)CC1 | . | i | .
O=[S+]1([O-])NC2(CCN(CC3CC3)CC2)COc2ccccc21 | 15 | ? | .
Cc1cn2c(=O)c(S(=O)(=O)NCCc3ccc(Cl)cc3)c(C)nc2s1 | -6 | ? | .
COc1ccc(-c2nc(-c3c(C)noc3C)cc3[nH]c(C)cc23)cn1 | -31* | 35µM* | ?
CCn1ccc2sc(C)c(C(=O)NCc3ccccc3C)c2c1=O | 5 | i | .
COc1ccc(-c2cc(C(=O)Oc3cccc(C)c3)c3cc(C)ccc3n2)cc1 | -30* | ? | -15%
Cc1ccccc1CN1C(=O)c2ccccc2Sc2ccc(C(=O)O)cc21 | 32 | i | .
Cc1ccc(Cn2c(Cc3ccccc3)nc3ccccc32)cc1 | -27* | i | -18%
CCc1nc2c(=O)n(CC(=O)N(CC)Cc3ccccc3)nc(C)c2s1 | 2 | i | .
Cc1sc(-c2nc(-c3ccc(F)cc3)no2)cc1S(=O)(=O)Nc1ccc(F)cc1 | . | i | .
COC(CNC(=S)NC1CCCC1)OC | . | i | .
CCC(C)(C)C(=O)NCc1cccs1 | . | i | .
Cc1cccc(C)c1NC(=O)CN(C)S(=O)(=O)c1ccc2[nH]c3c(c2c1)CCCC3 | -26* | ? | 21%
CC1CCN(C(=O)c2cc3c(s2)CCC(C(=O)NCCCN2CCOCC2)C3)CC1 (stereo not drawn) | 27 | i | .
Cc1cccc(C(=O)Nc2c(-c3ccccc3)nc3cc(C)ccn23)c1 | 4 | i | .
Cc1cc(C)cc(OC(=O)c2snnc2C)c1 | -35* | ? | -12%
COc1cccc(-c2ncc(CNC(=O)C3NCCc4[nH]cnc43)s2)c1 (stereo not drawn) | 7 | 20µM* | .
Cc1ccc(O)c(N=Nc2ccccc2)n1 | . | . | 7.3µM*
COc1ccc(-c2nn(-c3ccccc3C)cc2CN(C)Cc2nonc2C)cc1F | 3 | ? | .
COc1ccccc1-c1nc2c(c(SCc3cc(C)ccc3C)n1)Cc1c(CO)cnc(C)c1O2 | -27* | ? | -4%
Cc1cc(C(=O)NCc2ccc(C)o2)c2cccc(-c3ccccc3)c2n1 | . | i | .
COc1ccc(-c2ccnc(N[C@H]3CO[C@H]4[C@@H]3OC[C@@H]4NC(=O)CCC(=O)O)n2)cc1 | -8 | ? | .
Cc1ccc(-n2ncc(C(=O)N3CCN(c4ccc(Cl)cc4)CC3)c2C2CCN(C(=O)OC(C)(C)C)CC2)c(C)c1 | -35* | i | 10%
SMILES | IP6K1 inhibitor | KDM5B inhibitor | IP6K1 conf
CC(C)CNC(=O)N1CCCC(c2nc(CCOc3ccc(F)cc3)no2)C1 (stereo not drawn) | 4 | i | .
O=C1C2CCCCCC1CN(Cc1ccccc1)C2 | . | i | .
CCn1cc(S(=O)(=O)N[C@@H]2CN(c3ncccn3)C[C@H]2CN(C)C)cn1 | 22 | ? | .
Cc1cc(NC(=O)Cn2c(=O)nc(-c3ccccc3F)c3cc(Cl)ccc32)ccc1Br | -25* | i | 10%
CC(C)CC(NC(=O)c1cnc2ccccc2c1)c1nnc2n1CCNCC2 (stereo not drawn) | -3 | i | .
Cc1ccc(-n2ncc(C(=O)NCc3cccs3)c2C2CCN(C(=O)OC(C)(C)C)CC2)c(C)c1 | -33* | ? | -4%
CCOc1ccc(OC(=O)c2c(-c3ccccc3Cl)noc2C)cc1 | 4 | i | .
O=C(c1n[nH]c2c1CCCC2)N1CCC2(CC1)NC(=O)N(c1ccccc1)N2 | -7 | ? | .
COC(=O)c1cnn(-c2ccc(C(=O)Nc3cc(Cl)ccc3C)cc2)c1N | . | i | .
CC(C)C(C)(C#N)NC(=O)CSc1ccc2ccccc2n1 (stereo not drawn) | . | i | .
CC1=NN(c2ccccc2)C(=O)C1 | -32* | . | -14%
O=C(Cc1ccsc1)N1CCC2(CC1)N=C(c1ccc(Cl)cc1)NO2 | -18 | ? | .
CN(C1CCc2nn(CC3CC3)c(=O)n2CC1)S(=O)(=O)c1ccccc1F (stereo not drawn) | 9 | . | .
CCCCOc1ccc(S(=O)(=O)c2ccc(OCCCC)cc2)cc1 | . | i | .
COc1cc(F)ccc1-c1cc(C(=O)NCc2c(C)cc(C)[nH]c2=O)c2c(c1)N(C(C)C)CCO2 | -27* | 32µM* | -5%
COc1cc(C(=O)NCc2n[nH]c(=O)c3ccccc23)cc(OC)c1OC | . | i | .
C#CCNC(=O)c1nc2sccn2c1-c1ccc(C(F)(F)F)cc1 | 19 | . | .
CCCCCCCCOc1ccccc1C(=O)Nc1ccc(C(=O)OCC[N+](C)(CC)CC)cc1 | -37* | . | ?
COc1ccccc1-c1nc2cc(NC(=O)c3ccccc3Cl)ccc2o1 | -10 | ? | .
Cc1nn2c(c1-c1ccccc1Oc1ccccc1)N(Cc1cccc(O)c1)CCC2 | 9 | ? | .
CCCn1c(C)cnc1CC1CCCN(S(=O)(=O)c2cccs2)C1 (stereo not drawn) | 2 | i | .
C=CCOC(=O)C1=C(C)N=C2SC=C(CC(=O)N3CCCC3)N2C1c1cc(OC)cc(OC)c1 (stereo not drawn) | -2 | i | .
O=C(c1cc2ccccc2[nH]1)N1CCN(C(=O)C2CC2)CC1 | . | i | .
CCOCCCNC(=O)C1CCCN1Cc1cccc(-c2ccc(C)c(Cl)c2)c1 (stereo not drawn) | 8 | . | .
CCOc1ccc(C2C(C(=O)OC)=C(C)NC3=C2C(=O)c2ccccc23)cc1OC (stereo not drawn) | -27* | ? | ?
SMILES | IP6K1 inhibitor | KDM5B inhibitor | IP6K1 conf
Cc1ccccc1C(=O)N1CCC2(CC1)C(=O)N(c1cccc(F)c1)C2c1ccccc1 (stereo not drawn) | 4 | . | .
Cc1ccc(C)c(-n2c(Cc3cc(=O)[nH]c(=O)[nH]3)nnc2SCC(=O)c2ccc(Cl)cc2)c1 | . | i | .
COc1ncccc1-c1cn(C)c(=O)n2cc(CN3CC[S+](=O)([O-])CC3)nc12 | 10 | i | .
Cn1cc(-c2cnc3[nH]cc(CC(=O)NCc4ccc5c(c4)OCO5)c3c2)cn1 | -20 | i | .
COc1ccc(C(=O)NCCNC(=O)c2ccc(-c3cncnc3)cc2)cc1 | -5 | . | .
COc1ccc(CN2CCc3nc(C(=O)Nc4ccccc4)oc3CC2)cc1 | 8 | ? | .
CCc1cnc2c(c1SCC(=O)Nc1ccccc1C)c(=O)n(C)c(=O)n2C | . | i | .
Clc1ccccc1C1=Nc2ccc(Br)cc2C(c2ccccc2Cl)=Nc2ccc(Br)cc21 | . | i | .
CCCCCn1nc(C(=O)N2CCCC(c3nc4ccccc4s3)C2)c2ccccc2c1=O (stereo not drawn) | . | i | .
Cc1ccc([N+](=O)[O-])cc1S(=O)(=O)N1CCn2cccc2C1c1ccccc1F (stereo not drawn) | -26* | ? | -20%
COc1ccc(-c2ccc3c(c2)C(=O)N2CC[C@H](NC(=O)C4CCCC4)[C@H]2C(=O)N3)cc1 | -8 | ? | .
O=C(N[C@@H]1CCOC[C@H]1Oc1cccc(F)c1)c1cnc2ccccn2c1=O | -42* | 35µM* | -4%
CCc1ocnc1C(=O)N1C[C@H]2OC(=O)N(CCCN3CCOCC3)[C@H]2C1 | -72* | i | -11%
CC(=O)c1cccc(Nc2ncnc3c2cnn3C)c1 | -38* | i | ?
CCc1c(C)sc(NC(=O)c2ccc(Cl)c(Cl)c2)c1C#N | . | i | .
COc1ccc(N2CCN(CC(O)COc3c(OC)cccc3OC)CC2)cc1 (stereo not drawn) | -46* | ? | -15%

Compound activity from PubChem.
